An excerpt weighted towards active compounds, which were near 9.4% of everything screened.
ELG1 genotox – qHTS screen for small molecules that induce genotoxicity in human embryonic kidney (HEK293T) cells expressing luciferase-tagged ELG1 | Potency, µM (top dose mostly 46 µM), inactives show at the top dose activity change, positive = activation, usual class: activators | AID 504466, 2011 | 1.3% of 330,000 active | HEK293T ELG1-luciferase reporter, luminescence, 16 h; further: % of control where 0% means no effect; nearly all actives have a fitted effect of over 60% in size
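Quantitative HTS format in 1536-well plates. HEK293T ELG1-luciferase reporter cells receive test compound and are incubated 16 hr at 37 °C, 5% CO2; ONE-Glo added, 30 min room temperature, then luminescence read.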
ELG1 DNA repair – qHTS screen for small molecules that inhibit ELG1-dependent DNA repair in human embryonic kidney (HEK293T) cells expressing luciferase-tagged ELG1 | AID 504467, 2011 | HEK293T ELG1-luciferase reporter, luminescence, 16 h; DNA damage induced by 5-fluorouridine | 2.3% of 330,000 active | Potency, µM (titrated, usually from 46.1 µM), inactives show top-dose activity change, negative = inhibition, most hits filed as inhibitors; further: on the % scale 0 is the no-effect control and ±100 the full control effect; nearly all actives have a fitted effect of over 55% in size
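Reporter activity after DNA damage by 5-fluorouridine is monitored. Compound-treated cells incubate 16 hr at 37 °C, then ONE-Glo is added for 30 min before luminescence reading.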
SMN2 splice enh – qHTS Assay for Enhancers of SMN2 Splice Variant Expression; HEK293 SMN2-luciferase splicing reporter, luminescence, 30-36 h; Potency, µM (doses to about 46.1 µM), for the others: at the top dose activity change, positive = activation, usual class: activators; 2.8% of 210,000 active; AID 1458, 2008; further: % of control where 0% means no effect; nearly all actives have a fitted effect of over 55% in size
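HEK293 cells carry an SMN2 minigene-luciferase reporter in which exon 7 inclusion puts luciferase in frame. Cells were seeded at 2000 cells/well, attached for 10-12 hours, then exposed to compounds for 30-36 hours at 37C before ONE-Glo luminescence.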
FLuc counter – qHTS profiling assay for firefly luciferase inhibitor/activator using purifed enzyme and Km concentrations of substrates (counterscreen for miR-21 project). Luciferin 4-monooxygenase (Photinus pyralis), P08659. purified FLuc, Km substrates, luminescence inhibition. Potency, µM (titrated, usually from 57.5 µM), for inactives: at the highest dose activity change, negative = inhibition, actives largely listed as inhibitors. 6.9% of 360,000 active. AID 588342, 2011;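 further: plate controls were vehicle for no effect and reference inhibitor for full effect; nearly all actives have a fitted effect of over 55% in size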
Target sequence (P08659 whole entry, looked up): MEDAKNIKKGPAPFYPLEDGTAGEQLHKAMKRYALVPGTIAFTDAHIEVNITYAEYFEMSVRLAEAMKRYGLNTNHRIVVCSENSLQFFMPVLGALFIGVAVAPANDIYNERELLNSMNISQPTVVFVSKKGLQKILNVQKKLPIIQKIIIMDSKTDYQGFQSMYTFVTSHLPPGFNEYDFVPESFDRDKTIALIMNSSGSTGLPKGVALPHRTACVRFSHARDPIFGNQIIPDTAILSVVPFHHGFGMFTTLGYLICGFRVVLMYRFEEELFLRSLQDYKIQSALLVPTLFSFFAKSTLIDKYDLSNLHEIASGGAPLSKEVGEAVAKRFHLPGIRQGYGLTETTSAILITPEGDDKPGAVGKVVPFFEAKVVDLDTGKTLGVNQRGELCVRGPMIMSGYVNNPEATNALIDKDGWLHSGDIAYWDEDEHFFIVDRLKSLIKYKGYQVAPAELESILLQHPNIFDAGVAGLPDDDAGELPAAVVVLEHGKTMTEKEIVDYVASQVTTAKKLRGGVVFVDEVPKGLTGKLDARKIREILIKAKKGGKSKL
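Purified P. pyralis luciferase, 10 nM final, with Km-level 10 uM D-luciferin and 10 uM ATP in 50 mM Tris acetate pH 7.5, 10 mM Mg acetate, 0.01% Tween-20, 0.05% BSA; 6-point qHTS titration about 60 µM downward; luminescence read.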
Rab9 prom act – qHTS Assay for Rab9 Promoter Activators | Huh7 Rab9 promoter-luciferase reporter, luminescence, 24 h | Potency, µM (series often up to 9.22 µM), for the others: at the top dose activation, negative = inhibition, actives largely listed as activators | 2.8% of 320,000 active | AID 485297, 2010; further: % of control where 0% means no effect; nearly all actives have a fitted effect of over 60% in size
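Rab9 promoter-driven luciferase in stably transfected Huh7 cells; 1500 cells/well rested 2 h, exposed to compound in DMSO for 24 h at 37 °C, 5% CO2. Luminescence read 10 min after adding luciferase reagent at ambient temperature.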
NPC1 promoter act – qHTS Assay for NPC1 Promoter Activators; Huh7 NPC1 promoter luciferase reporter, 24 h; 2.4% of 320,000 active; Potency, µM (top dose mostly 9.22 µM), for inactives: at the highest dose activation, hits mostly activators; further: % of control where 0% means no effect; nearly all actives have a fitted effect of over 60% in size
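Compounds in DMSO were transferred onto Huh7 NPC1-luciferase reporter cells pre-incubated 2 h; after 24 h at 37 °C, Amplite reagent was dispensed and luminescence recorded 10 min later.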
* hit, by the source's call; ? = inconclusive; . = not tested or not shown; [ ] = remark or other dose. The call rests on the fitted dose curve; in most records, active means well fitted curve in the direction sought with a large enough effect; inconclusive means small, poorly fitted or top-dose-only effect, or another doubt; inactive means no such curve, though single readings can be large; an effect the other way counts as inactive or inconclusive. Potency means the concentration at half of the fitted maximal effect.

SMILES | ELG1 genotox | ELG1 DNA repair | SMN2 splice enh | FLuc counter | Rab9 prom act | NPC1 promoter act
COc1ccc(N2CCN(S(=O)(=O)c3ccc(OC)c(-c4noc(C)n4)c3)CC2)cc1 | . | . | . | 3% | . | .
CSc1ccccc1C(=O)Nc1c(C)cccc1C | 0% | -15% | . | 3% | -2% | -4%
COc1cccc(-c2nccc(NCc3cccc(C)c3)n2)c1 | . | . | 11µM* | . | . | .
c1cnc(SCCCOc2ccc3ccccc3c2)nc1 | 21µM* | ? | 16% | 17µM* | ? | ?
O=C(O)c1ccccc1-c1ccccc1C(=O)Nc1ccc2c(c1)CCC2 | -1% | -9% | . | -12% | 0% | 2%
Cc1ccc(-c2ccc(=O)n(CC(=O)Nc3ccc(C)cc3Cl)n2)cc1 | . | . | 5% | 5% | . | .
c1ccc(-c2csc(-n3cccn3)n2)cc1 | 2% | ? | 1% | 27µM* | 23% | 19%
O=c1oc2ccccc2n1CSc1nc2ccccc2s1 | ? | ? | 14% | 12µM* | 4µM* | 2.8µM*
CC(C)OC(=O)c1ccc2nc3ccccc3nc2c1 | ? | ? | . | 1.7µM* | 0.71µM* | 2.8µM*
Cc1cc(-c2nc3ccccc3[nH]2)ccc1N | ? | ? | 6.3µM* | 4.3µM* | 0.56µM* | 0.89µM*
CCOc1ccccc1C(=O)Nc1ccc(S(=O)(=O)N2CCOCC2)cc1 | 2% | -16% | 2% | 6% | 2% | -1%
CC(=O)N1CCc2cc(S(=O)(=O)NCCC(=O)Nc3cc(C)cc(C)c3)ccc21 | 4% | 10% | -5% | -1% | -11% | 0%
Cc1ccc(CNC(=O)c2c(C)oc3ncnc(N4CCOCC4)c23)cc1 | . | . | . | -6% | . | .
O=C(Nc1nc2cc3c(cc2s1)OCO3)c1ccco1 | 4% | ? | . | 0.24µM* | 0.22µM* | 0.25µM*
Cc1cc(C)nc(NC(=O)c2cccc(Br)c2)n1 | 2% | -2% | . | 8% | 4% | 0%
Cc1ccccc1N1CCN(C(=O)CCN2C(=O)c3ccccc3C2=O)CC1 | 5% | -2% | 4% | 17µM* | 17% | 1%
COc1ccc(C(C(=O)NC(C)(C)C)N(Cc2cccs2)C(=O)CCC(=O)Nc2cc(C)on2)cc1 (centres undefined) | -4% | ? | -41% | 2% | -3% | -4%
O=C(Cn1ncc2c3ccccc3n(Cc3cccc(Cl)c3)c2c1=O)Nc1ccc(F)cc1F | . | . | 3% | -8% | . | .
COc1ccc(Cn2cccc(NC(=O)Nc3cccc(C#N)c3)c2=O)cc1 | -10% | ? | -35% | 2% | -15% | -3%
Cc1nc2nc(-c3ccco3)nn2c(C)c1Cl | -1% | ? | 35µM* | -19% | 0% | 10%
CCC(C)C(NC(=O)c1ccccc1NC(=O)c1ccc(C)cc1)C(=O)O (centres undefined) | 10% | ? | . | ? | -6% | 18%
O=[N+]([O-])c1ccc(-c2cn3c(n2)CCC3)cc1 | 15% | ? | . | 24µM* | ? | ?
CC(C)(CCC(C)(C)c1ccccc1)c1ccccc1 | . | . | -12%[9.22 µM] | . | . | .
CCCCCn1c(C(C)NC(=O)c2ccccc2)nc2ccccc21 (centres undefined) | . | . | -1% | -3% | . | .
CC(C)=CC(=O)Nc1ccc(Cl)cc1 | ? | ? | 14µM* | 11µM* | 1.4µM* | 1.6µM*
COc1cccc(N2CCN(C(=O)c3ccc4nc(N5CCCCC5)sc4c3)CC2)c1 | ? | ? | -22% | 19µM* | ? | ?

Bioassay records deposited in PubChem BioAssay by National Center for Advancing Translational Sciences (NCATS).
